# Assay results: ChEMBL document CHEMBL2218924, “A broad activity screen in support of a chemogenomic map for kinase signalling research and drug discovery” (Biochem J, 2013)
# Tests used:
# [1] = molecular target: T1, Ephrin type-A receptor 3 (Homo sapiens) (UniProt P29320); conditions: at 10 µM
# T1 sequence (whole entry): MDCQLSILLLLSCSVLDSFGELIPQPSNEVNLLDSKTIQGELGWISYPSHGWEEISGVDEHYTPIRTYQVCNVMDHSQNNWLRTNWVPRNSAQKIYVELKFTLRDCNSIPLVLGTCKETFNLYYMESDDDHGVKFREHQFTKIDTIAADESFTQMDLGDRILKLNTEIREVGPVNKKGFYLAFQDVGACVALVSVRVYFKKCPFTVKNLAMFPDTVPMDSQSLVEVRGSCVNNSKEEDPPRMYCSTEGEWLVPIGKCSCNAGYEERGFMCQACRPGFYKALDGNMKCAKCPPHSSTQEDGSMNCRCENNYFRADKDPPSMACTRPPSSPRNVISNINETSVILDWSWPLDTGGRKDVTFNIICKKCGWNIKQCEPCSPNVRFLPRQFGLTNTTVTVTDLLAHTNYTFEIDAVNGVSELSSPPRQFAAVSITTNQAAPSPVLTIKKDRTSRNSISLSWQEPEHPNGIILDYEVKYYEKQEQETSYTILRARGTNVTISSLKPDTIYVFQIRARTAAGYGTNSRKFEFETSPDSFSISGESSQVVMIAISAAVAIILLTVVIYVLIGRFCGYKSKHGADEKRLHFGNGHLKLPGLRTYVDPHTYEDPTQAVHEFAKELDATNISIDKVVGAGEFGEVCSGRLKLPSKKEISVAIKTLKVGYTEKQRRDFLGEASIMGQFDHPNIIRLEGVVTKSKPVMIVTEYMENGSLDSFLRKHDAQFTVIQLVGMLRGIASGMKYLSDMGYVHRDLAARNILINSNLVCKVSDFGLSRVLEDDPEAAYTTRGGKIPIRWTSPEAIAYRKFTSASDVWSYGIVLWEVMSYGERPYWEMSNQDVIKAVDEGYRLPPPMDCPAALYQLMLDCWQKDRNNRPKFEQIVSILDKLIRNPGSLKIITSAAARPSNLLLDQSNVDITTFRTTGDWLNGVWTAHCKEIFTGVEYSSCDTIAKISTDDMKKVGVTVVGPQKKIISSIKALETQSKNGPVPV
# [2] = molecular target: Ephrin type-A receptor 4 (Homo sapiens) (UniProt P54764); conditions: at 1 µM
# [3] = molecular target: Ephrin type-A receptor 4 (Homo sapiens) (UniProt P54764); conditions: at 10 µM
# [4] = molecular target: Ephrin type-A receptor 5 (Homo sapiens) (UniProt P54756); conditions: at 1 µM
# [5] = molecular target: Ephrin type-A receptor 5 (Homo sapiens) (UniProt P54756); conditions: at 10 µM
# [6] = molecular target: Ephrin type-A receptor 7 (Homo sapiens) (UniProt Q15375); conditions: at 1 µM
# [7] = molecular target: Ephrin type-A receptor 7 (Homo sapiens) (UniProt Q15375); conditions: at 10 µM
# [8] = molecular target: T2, Ephrin type-A receptor 8 (Homo sapiens) (UniProt P29322); conditions: at 1 µM
# T2 sequence (whole entry): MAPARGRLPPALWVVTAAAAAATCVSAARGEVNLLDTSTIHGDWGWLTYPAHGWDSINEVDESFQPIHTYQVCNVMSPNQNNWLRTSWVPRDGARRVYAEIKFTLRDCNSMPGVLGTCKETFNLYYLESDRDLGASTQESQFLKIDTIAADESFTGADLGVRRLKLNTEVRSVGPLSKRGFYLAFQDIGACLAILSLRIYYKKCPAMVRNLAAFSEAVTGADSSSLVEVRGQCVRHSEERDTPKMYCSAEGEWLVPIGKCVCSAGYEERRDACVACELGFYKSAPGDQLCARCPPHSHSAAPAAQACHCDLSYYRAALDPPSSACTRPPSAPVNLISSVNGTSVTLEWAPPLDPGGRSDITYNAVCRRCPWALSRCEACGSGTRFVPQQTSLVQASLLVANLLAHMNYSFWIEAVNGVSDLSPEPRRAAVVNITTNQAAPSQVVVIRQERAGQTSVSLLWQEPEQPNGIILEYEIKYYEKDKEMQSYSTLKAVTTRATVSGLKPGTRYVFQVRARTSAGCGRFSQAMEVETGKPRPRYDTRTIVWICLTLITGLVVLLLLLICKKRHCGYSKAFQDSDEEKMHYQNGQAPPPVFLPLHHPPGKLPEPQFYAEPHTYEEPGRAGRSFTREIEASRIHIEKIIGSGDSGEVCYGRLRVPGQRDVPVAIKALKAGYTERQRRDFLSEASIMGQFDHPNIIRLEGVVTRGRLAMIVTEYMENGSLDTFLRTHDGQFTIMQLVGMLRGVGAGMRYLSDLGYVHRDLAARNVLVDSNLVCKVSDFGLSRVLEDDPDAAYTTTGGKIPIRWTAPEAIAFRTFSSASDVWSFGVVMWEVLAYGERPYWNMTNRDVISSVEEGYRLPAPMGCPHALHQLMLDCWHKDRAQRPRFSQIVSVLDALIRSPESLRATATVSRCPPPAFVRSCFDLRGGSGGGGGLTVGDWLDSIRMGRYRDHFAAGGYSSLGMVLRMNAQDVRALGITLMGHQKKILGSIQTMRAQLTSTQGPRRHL
# [9] = molecular target: T2, Ephrin type-A receptor 8 (Homo sapiens); conditions: at 10 µM
# [10] = molecular target: T3, Ephrin type-B receptor 1 (Homo sapiens) (UniProt P54762); conditions: at 1 µM
# T3 sequence (whole entry): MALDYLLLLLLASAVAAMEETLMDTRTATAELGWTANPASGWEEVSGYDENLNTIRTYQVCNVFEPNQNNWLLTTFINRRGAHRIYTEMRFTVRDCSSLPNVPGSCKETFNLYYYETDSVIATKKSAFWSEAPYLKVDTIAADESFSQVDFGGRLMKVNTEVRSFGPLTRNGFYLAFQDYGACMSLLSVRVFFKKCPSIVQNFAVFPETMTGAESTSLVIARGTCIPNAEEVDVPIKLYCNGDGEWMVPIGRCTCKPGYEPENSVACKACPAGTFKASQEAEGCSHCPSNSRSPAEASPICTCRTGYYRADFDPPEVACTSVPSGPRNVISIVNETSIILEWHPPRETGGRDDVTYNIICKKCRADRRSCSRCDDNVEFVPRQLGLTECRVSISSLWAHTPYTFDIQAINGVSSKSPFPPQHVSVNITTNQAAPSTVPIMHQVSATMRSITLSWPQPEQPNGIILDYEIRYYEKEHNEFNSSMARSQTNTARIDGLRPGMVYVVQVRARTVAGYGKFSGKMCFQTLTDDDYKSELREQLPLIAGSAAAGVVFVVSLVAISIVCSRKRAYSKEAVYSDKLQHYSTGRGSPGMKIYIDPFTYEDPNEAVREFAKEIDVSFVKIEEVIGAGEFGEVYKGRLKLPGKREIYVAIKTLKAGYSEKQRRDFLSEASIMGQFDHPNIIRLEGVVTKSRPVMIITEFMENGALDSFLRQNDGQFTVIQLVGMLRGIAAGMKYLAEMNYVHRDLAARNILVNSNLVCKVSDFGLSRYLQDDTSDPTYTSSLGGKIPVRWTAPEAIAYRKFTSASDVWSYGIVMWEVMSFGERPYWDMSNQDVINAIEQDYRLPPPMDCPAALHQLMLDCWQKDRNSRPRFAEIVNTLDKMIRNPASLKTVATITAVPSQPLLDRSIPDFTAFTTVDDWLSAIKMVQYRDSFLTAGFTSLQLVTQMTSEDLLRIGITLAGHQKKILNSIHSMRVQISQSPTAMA
# Chain of Ephrin type-A receptor 4 (Homo sapiens) (P54764 whole entry): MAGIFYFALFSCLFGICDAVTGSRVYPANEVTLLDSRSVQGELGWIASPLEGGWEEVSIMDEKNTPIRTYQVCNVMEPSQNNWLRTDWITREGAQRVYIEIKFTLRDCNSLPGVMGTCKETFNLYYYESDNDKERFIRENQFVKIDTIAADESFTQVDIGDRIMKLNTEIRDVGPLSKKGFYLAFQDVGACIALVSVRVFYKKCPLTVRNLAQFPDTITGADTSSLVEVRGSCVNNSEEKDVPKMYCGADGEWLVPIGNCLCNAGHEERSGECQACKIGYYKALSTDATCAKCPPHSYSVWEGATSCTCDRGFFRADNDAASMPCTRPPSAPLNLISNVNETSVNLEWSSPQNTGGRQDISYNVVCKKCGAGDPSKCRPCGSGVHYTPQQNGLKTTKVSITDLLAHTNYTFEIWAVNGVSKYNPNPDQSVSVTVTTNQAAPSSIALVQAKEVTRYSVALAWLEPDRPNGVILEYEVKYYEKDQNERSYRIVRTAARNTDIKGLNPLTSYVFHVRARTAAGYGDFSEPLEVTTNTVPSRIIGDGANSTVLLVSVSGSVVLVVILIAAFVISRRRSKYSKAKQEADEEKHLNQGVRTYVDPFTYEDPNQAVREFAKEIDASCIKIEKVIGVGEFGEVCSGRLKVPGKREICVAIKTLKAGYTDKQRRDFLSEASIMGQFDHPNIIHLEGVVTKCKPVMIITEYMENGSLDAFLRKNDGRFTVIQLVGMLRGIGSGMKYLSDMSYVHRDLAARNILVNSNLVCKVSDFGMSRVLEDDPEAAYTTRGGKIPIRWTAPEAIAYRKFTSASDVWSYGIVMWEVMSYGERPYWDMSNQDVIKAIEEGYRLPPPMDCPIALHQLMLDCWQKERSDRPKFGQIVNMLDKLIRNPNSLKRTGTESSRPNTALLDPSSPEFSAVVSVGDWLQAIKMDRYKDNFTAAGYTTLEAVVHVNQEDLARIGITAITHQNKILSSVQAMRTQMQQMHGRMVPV
# Chain of Ephrin type-A receptor 5 (Homo sapiens) (P54756 whole entry): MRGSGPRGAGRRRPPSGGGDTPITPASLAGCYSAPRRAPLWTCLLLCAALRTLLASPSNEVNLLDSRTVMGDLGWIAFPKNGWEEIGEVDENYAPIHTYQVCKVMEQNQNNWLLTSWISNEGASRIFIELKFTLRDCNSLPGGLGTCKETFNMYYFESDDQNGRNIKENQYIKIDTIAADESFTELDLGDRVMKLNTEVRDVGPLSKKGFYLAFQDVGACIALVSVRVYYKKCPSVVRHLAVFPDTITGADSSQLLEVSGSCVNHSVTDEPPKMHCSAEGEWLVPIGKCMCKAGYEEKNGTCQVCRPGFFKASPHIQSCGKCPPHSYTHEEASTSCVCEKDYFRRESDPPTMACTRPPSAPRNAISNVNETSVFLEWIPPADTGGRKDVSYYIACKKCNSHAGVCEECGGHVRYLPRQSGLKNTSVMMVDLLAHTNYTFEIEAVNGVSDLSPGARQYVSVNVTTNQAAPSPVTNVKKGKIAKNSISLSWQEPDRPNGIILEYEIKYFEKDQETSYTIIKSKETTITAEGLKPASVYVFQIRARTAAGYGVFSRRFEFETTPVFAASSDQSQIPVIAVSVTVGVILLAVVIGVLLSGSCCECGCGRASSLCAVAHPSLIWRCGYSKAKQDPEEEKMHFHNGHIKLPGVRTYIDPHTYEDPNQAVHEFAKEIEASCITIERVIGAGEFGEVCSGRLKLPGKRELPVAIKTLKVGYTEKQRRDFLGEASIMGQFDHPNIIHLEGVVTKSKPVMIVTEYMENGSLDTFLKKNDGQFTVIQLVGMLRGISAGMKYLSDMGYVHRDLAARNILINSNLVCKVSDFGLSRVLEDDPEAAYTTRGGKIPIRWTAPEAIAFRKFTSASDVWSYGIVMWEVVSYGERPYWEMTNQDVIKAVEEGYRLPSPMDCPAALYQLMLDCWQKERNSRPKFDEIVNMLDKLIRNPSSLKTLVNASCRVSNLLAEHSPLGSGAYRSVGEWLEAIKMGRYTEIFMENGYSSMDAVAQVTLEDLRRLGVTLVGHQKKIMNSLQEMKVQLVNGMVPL
# Chain of Ephrin type-A receptor 7 (Homo sapiens) (Q15375 28-998 limits assumed): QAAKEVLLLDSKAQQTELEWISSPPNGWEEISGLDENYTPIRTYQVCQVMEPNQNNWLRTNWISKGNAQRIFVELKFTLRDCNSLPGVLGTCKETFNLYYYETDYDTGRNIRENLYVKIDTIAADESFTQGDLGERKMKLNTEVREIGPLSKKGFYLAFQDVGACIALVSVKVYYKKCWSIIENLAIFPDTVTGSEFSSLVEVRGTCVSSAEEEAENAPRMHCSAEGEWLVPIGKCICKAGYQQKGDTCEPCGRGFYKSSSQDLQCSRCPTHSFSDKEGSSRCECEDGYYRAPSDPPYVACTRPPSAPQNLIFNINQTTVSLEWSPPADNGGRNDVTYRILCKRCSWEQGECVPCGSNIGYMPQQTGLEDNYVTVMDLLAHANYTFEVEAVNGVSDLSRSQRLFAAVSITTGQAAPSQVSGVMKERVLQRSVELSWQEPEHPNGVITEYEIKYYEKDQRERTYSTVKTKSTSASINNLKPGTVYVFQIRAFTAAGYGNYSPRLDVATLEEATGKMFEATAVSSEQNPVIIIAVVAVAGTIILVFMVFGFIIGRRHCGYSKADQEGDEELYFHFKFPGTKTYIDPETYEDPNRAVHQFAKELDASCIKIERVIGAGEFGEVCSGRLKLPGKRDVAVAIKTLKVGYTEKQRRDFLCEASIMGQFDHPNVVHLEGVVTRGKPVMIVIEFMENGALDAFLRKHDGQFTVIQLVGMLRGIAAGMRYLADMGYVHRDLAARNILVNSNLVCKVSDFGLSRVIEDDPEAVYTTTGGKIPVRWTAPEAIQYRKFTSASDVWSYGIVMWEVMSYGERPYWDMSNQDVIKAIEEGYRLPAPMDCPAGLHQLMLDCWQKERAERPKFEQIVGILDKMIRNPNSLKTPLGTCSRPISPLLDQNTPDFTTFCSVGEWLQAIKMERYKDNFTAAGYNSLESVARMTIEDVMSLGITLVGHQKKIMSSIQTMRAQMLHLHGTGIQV
structure (smiles),measurement,setting,value
COc1ccc(C(=O)Nc2sc3c(c2C(N)=O)CCCC3)cc1OC,residual activity,[1],89%
same,residual activity,[2],112%
same,residual activity,[3],95%
same,residual activity,[4],94%
same,residual activity,[5],108%
same,residual activity,[6],92%
same,residual activity,[7],87%
same,residual activity,[8],107%
same,residual activity,[9],85%
same,residual activity,[10],83%
